Where a name gives a salt, the structure may show the parent alone.
test system: Danio rerio larvae (5 dpf); test: startle response to 20-s acoustic pulses, difference vs DMSO (percentage points (treated minus DMSO)); higher = more of the behaviour than the DMSO vehicle control; conditions: 10 µM; exposure time: 3 h pre-incubation + 3 h imaging
Procedure: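 5-dpf wild-type zebrafish larvae were imaged in 96-well plates. They were treated with 190 Tocris FDA-approved drugs at 10 µM (1 µl/ml DMSO) for 3 h before and 3 h during imaging at 28.5 °C, 48 larvae per drug. Automated image analysis gave % time moving and optomotor responses. Values are drug group mean minus DMSO vehicle mean (n=844), in percentage points, for 10 behaviours.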

Compound | startle response to 20-s acoustic pulses
O=c1[nH]c2ccccc2n1C1CCN(CCCC(c2ccc(F)cc2)c2ccc(F)cc2)CC1 [Pimozide] | 2.42
CN1C[C@H](C(=O)N[C@]2(C)O[C@@]3(O)[C@@H]4CCCN4C(=O)[C@H](Cc4ccccc4)N3C2=O)C[C@@H]2c3cccc4[nH]cc(c34)C[C@H]21 [Dihydroergotamine mesylate] | 5.17
COc1cc2c(cc1OC)C1CC(=O)C(CC(C)C)CN1CC2 (configuration not stated) [Tetrabenazine] | -5.81
N[C@@H]1C[C@H]1c1ccccc1 [Tranylcypromine hydrochloride] | -9.81
Cc1cccc([C@H](C)c2c[nH]cn2)c1C [Dexmedetomidine hydrochloride] | 6.09
C=C1C[C@@H]2[C@H](CC[C@]3(C)C(=O)CC[C@@H]23)[C@@]2(C)C=CC(=O)C=C12 [Exemestane] | 2.55
CCN(C)C(=O)Oc1cccc([C@H](C)N(C)C)c1 [Rivastigmine tartrate] | 5.58
COc1ccc(C(CN(C)C)C2(O)CCCCC2)cc1 (configuration not stated) [Venlafaxine hydrochloride] | -5.93
CC[C@@H](C(N)=O)N1CCCC1=O [Levetiracetam] | 1.64
C=CCN1C[C@H](C(=O)N(CCCN(C)C)C(=O)NCC)C[C@@H]2c3cccc4[nH]cc(c34)C[C@H]21 [Cabergoline] | -8.7
CC(O)(CS(=O)(=O)c1ccc(F)cc1)C(=O)Nc1ccc(C#N)c(C(F)(F)F)c1 (configuration not stated) [Bicalutamide] | 0.332
CC(C)C[C@H]1C(=O)N2CCC[C@H]2[C@]2(O)O[C@](NC(=O)[C@@H]3C=C4c5cccc6[nH]c(Br)c(c56)C[C@H]4N(C)C3)(C(C)C)C(=O)N12 [Bromocriptine mesylate] | -8.49

From the supplement of paper PMC9023506
